Source: PubChem BioAssay AID602393 (Broad Institute, 2012)
Out of some 350,000 compounds screened, about 7,000 (2%) were called active. The entries come from a sample that favours actives as a whole. Values without a mark were called inactive. No stated cut-off is given here; in the data, active means activation above about 40%; inconclusive means no clear call, values can overlap the other calls; inactive means below that.

Assay: raisers of Bmi1 knock-in reporter signal – mouse ES cells, Bmi1 luciferase knock-in, single point, esBAF inhibitor project, primary screen (AID 602393);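 further: 0% = median of the plate's neutral control wells and 100% = double that signal; a rise in the Bmi1 reporter signal indicates esBAF inhibition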
Settings: 24 h, at 12.5 µM, stronger effect = higher value, 100% = twice the neutral-well signal

Q: Which reporter increase does the source give for `COc1ccccc1-c1cnc2c(c1)C(=O)N([C@H](C)CO)C[C@H](C)[C@H](CN(C)C(=O)CN(C)C)O2` here?
A: -4.34%

Q: For `Cn1cnc(S(=O)(=O)N2C[C@@H](O)COC[C@H]3O[C@H](CC(=O)N4CCN(c5ccccc5)CC4)CC[C@@H]32)c1`, which reporter increase is on record?
A: 0.849%

Q: With `Cc1cccc(N=Nc2c(O)[nH]c3ccc(F)cc23)c1` as the compound, how does the reporter increase read?
A: 72.6% (active)

Q: With `COc1ccc(-c2nnc(SCc3cccnc3)o2)cc1` as the compound, how does the reporter increase read?
A: 52.4% (active)

Q: For `O=C(c1cc2c(s1)CCC2)N1CCN(c2ccccc2)CC1`, which reporter increase is on record?
A: 6.19%

Q: Which reporter increase does the source give for `C[C@@H]1CCCCO[C@@H](CN(C)C(=O)NC2CCCCC2)[C@H](C)CN([C@H](C)CO)C(=O)c2cc(NC(=O)c3ccccc3)ccc2O1` here?
A: 8.88%

Q: With `c1ccc2cc3[nH]c(CN4CCCCC4)nc3cc2c1` as the compound, how does the reporter increase read?
A: 43.8% (active)

Q: With `Cc1cc(NC(=O)CSc2nc3c(cc2C#N)CCCCC3)no1` as the compound, how does the reporter increase read?
A: -7.82%

Q: With `COc1ccc(NC(=O)N(C)C[C@@H]2OCCCC[C@H](C)Oc3ccc(NS(=O)(=O)c4cn(C)cn4)cc3C(=O)N([C@@H](C)CO)C[C@@H]2C)cc1` as the compound, how does the reporter increase read?
A: 1.74%

Q: Which reporter increase does the source give for `C/C(=N\Nc1nncc2ccccc12)c1ccc(Cl)c([N+](=O)[O-])c1` here?
A: 50.9% (active)

Q: For `CCC(=O)N[C@H]1CC[C@@H](CC(=O)NCc2cc(F)cc(F)c2)O[C@@H]1CO`, which reporter increase is on record?
A: 0.353%

Q: With `Cc1ccnc(NC(=O)c2ccc(Cl)c([N+](=O)[O-])c2)c1` as the compound, how does the reporter increase read?
A: 30.4%

Q: For `Cc1ccc(S(=O)(=O)N(CC(=O)N/N=C/c2ccc(F)cc2)c2cccc3cccnc23)cc1`, which reporter increase is on record?
A: 0.787%

Q: With `CO[C@H]1CN(C)C(=O)c2cc(NC(=O)Nc3cccc(F)c3)ccc2OC[C@@H](C)N(C)C[C@@H]1C` as the compound, how does the reporter increase read?
A: 1.05%

Q: For `COCC1CCCN(C(=O)c2ccc3oc(C(C)C)nc3c2)C1` (centres undefined), which reporter increase is on record?
A: 21.9%

Q: For `C[C@H]1CN([C@@H](C)CO)C(=O)c2cc(Br)cnc2O[C@@H]1CN(C)C(=O)c1ccccc1`, which reporter increase is on record?
A: -3.42%

Q: With `COC(=O)c1cc(OC)c(OC)cc1NC(=O)CSc1ccc(C)cc1` as the compound, how does the reporter increase read?
A: -15.9%

Q: For `C/C(=N\Nc1nc2ccccc2[nH]1)c1cccs1`, which reporter increase is on record?
A: 67.6%

Q: With `CC(=O)Nc1cccc(-c2csc(Nc3cccc(C)n3)n2)c1` as the compound, how does the reporter increase read?
A: 51.5% (active)

Q: Which reporter increase does the source give for `CN1C(=O)c2cc(NC(=O)Nc3ccccc3Cl)ccc2OC[C@H]2O[C@@H](CC(=O)O)CC[C@H]21` here?
A: 3.49%

Q: With `Cn1nnc2cc(C(=O)NCCC3=CCCCC3)ccc21` as the compound, how does the reporter increase read?
A: -7.14%

Q: For `O=C(c1cc(COc2ccc(F)c(F)c2)on1)N1CCOCC1`, which reporter increase is on record?
A: 37.7%

Q: For `CC(C)C#Cc1cnc2c(c1)C(=O)N([C@@H](C)CO)C[C@@H](C)[C@@H](CN(C)C(=O)c1cccc(F)c1)O2`, which reporter increase is on record?
A: 4.18%

Q: Which reporter increase does the source give for `COc1ccc(-c2cc(C(=O)N3CCN(c4ccc(F)cc4)CC3)no2)cc1` here?
A: 5.86%

Q: With `CC(=O)c1c(C)[nH]c(C(=O)OCC(=O)Nc2c(C)cccc2C)c1C` as the compound, how does the reporter increase read?
A: -23.7%

Q: With `Cc1cc(Cl)c2oc(C(=O)N(C)C(C)c3ccccn3)c(C)c2c1` (centres undefined) as the compound, how does the reporter increase read?
A: 31.4%

Q: Which reporter increase does the source give for `Cc1noc(C)c1NC(=O)Nc1ccc2c(c1)C(=O)N([C@H](C)CO)C[C@H](C)[C@H](CN(C)Cc1ccc(C(=O)O)cc1)OCCCC[C@H](C)O2` here?
A: -3.6%

Q: For `COc1ccc(OCc2cc(C(=O)NCC3(C)COC3)no2)c(Cl)c1`, which reporter increase is on record?
A: 42.9% (active)

Q: For `Brc1ccccc1C1N=C(c2ccccc2)NO1` (centres undefined), which reporter increase is on record?
A: 54.3% (active)

Q: With `O=C(CN1CCOCC1)NCC[C@@H]1CC[C@@H](NC(=O)Nc2ccccc2)[C@H](CO)O1` as the compound, how does the reporter increase read?
A: -0.967%

Q: With `CSc1ccc(CNC(=O)c2ccc(NC(=O)C3=CSCCO3)cc2)cc1` as the compound, how does the reporter increase read?
A: 15.9%

Q: With `COc1ccccc1NC(=O)CSc1nc2sc3c(c2c(=O)n1-c1ccccc1)CCN(C)C3` as the compound, how does the reporter increase read?
A: 50.8% (active)

Q: With `COc1ccc(NC(=O)N(C)C[C@@H]2Oc3c(NC(=O)C4CCOCC4)cccc3C(=O)N([C@H](C)CO)C[C@@H]2C)cc1` as the compound, how does the reporter increase read?
A: 1.63%

Q: With `Cc1ccc(C)c(N2CCN(C(=O)CCc3nc(-c4cccc(C(F)(F)F)c4)no3)CC2)c1` as the compound, how does the reporter increase read?
A: 61.9% (active)

Q: With `CC(C)(C)C1CCc2c(sc3nc(SCC(N)=O)nc(N)c23)C1` (centres undefined) as the compound, how does the reporter increase read?
A: -0.656%

Q: Which reporter increase does the source give for `CC(=O)Nc1cccc(-c2cnc3ccccc3n2)c1` here?
A: 72.3% (active)

Q: For `C[C@@H]1CN([C@H](C)CO)S(=O)(=O)c2ccc(-c3cccc(F)c3)cc2O[C@H]1CN(C)S(=O)(=O)c1ccc(F)cc1`, which reporter increase is on record?
A: 10%

Q: Which reporter increase does the source give for `O=S(=O)(N[C@H]1CC[C@@H](CCNS(=O)(=O)c2ccccc2Cl)O[C@@H]1CO)c1ccccc1` here?
A: 2.98%

Q: For `S=C1NC(c2ccccc2)=NCN1c1ccc(Br)cc1`, which reporter increase is on record?
A: 30.7%

Q: With `COc1ccc(/C=N/Nc2nc3ccccc3o2)cc1OC` as the compound, how does the reporter increase read?
A: 45.9% (active)

Q: With `C[C@@H]1CCCCO[C@H](CN(C)C(=O)CCCN(C)C)[C@H](C)CN([C@H](C)CO)C(=O)c2cc(NC(=O)CCC(F)(F)F)ccc2O1` as the compound, how does the reporter increase read?
A: -8.36%

Q: With `O=C(NNC(=O)c1csc(-c2cccnc2)n1)Nc1ccc(Cl)cc1` as the compound, how does the reporter increase read?
A: 0.726%

Q: Which reporter increase does the source give for `O=C(C[C@H]1CC[C@H]2[C@@H](COC[C@@H](O)CN2C(=O)c2ccc3c(c2)OCO3)O1)NC1Cc2ccccc2C1` here?
A: -0.266%

Q: Which reporter increase does the source give for `Cc1noc(C)c1COC(=O)c1cc2ccccc2cc1O` here?
A: -1.05%

Q: For `C[C@H](CO)N1C[C@H](C)[C@H](CN(C)C(=O)C2CCOCC2)Oc2ncc(-c3ccccc3F)cc2C1=O`, which reporter increase is on record?
A: -0.932%

Q: For `CCCNC(=O)C[C@H]1CC[C@H]2[C@@H](COC[C@H](O)CN2C(=O)CC)O1`, which reporter increase is on record?
A: 5.31%

Q: Which reporter increase does the source give for `COCC#Cc1cnc2c(c1)C(=O)N([C@@H](C)CO)C[C@@H](C)[C@H](CN(C)C(=O)c1cnccn1)O2` here?
A: 3.45%

Q: For `COc1ccc2c(c1)CCc1c(C(=O)N3CCc4ccccc4C3)noc1-2`, which reporter increase is on record?
A: 26.1%

Q: With `Fc1ccc2nc(Nc3nc4c(s3)CCCC4)sc2c1` as the compound, how does the reporter increase read?
A: 28.9%

Q: With `CCOc1ccc(N(CC(=O)NCCc2ccc(F)cc2)S(=O)(=O)c2ccccc2)cc1` as the compound, how does the reporter increase read?
A: 1.13%

Q: For `C[C@@H]1CCCCO[C@H](CN(C)S(C)(=O)=O)[C@@H](C)CN([C@H](C)CO)C(=O)c2cc(NC(=O)Nc3ccc4c(c3)OCO4)ccc2O1`, which reporter increase is on record?
A: 6.3%

Q: For `CCOC(=O)c1cc(-c2sc(NC(=O)c3ccccc3)nc2C)n(-c2ccc(Br)cc2)n1`, which reporter increase is on record?
A: 50.4% (active)

Q: For `COc1cccc(C(O)c2nc(-c3ccc(C)c(C)c3)cs2)c1` (centres undefined), which reporter increase is on record?
A: 3.8%

Q: With `Cc1ccc(S(=O)(=O)/N=C(/Nc2ccccn2)c2ccc(Cl)cc2)cc1` as the compound, how does the reporter increase read?
A: 45.6% (active)

Q: Which reporter increase does the source give for `Cn1cnc(CCNC(=O)C[C@@H]2CC[C@@H]3[C@H](COC[C@@H](O)CN3C(=O)Nc3ccccc3)O2)c1` here?
A: -3.44%

Q: For `COc1ccccc1-c1ccc2c(c1)[C@H]1[C@H](CCN1S(=O)(=O)c1ccccc1)[C@@H](CO)N2`, which reporter increase is on record?
A: -9.94%

Q: With `C[C@@H]1CCCCO[C@H](CN(C)C(=O)Cc2ccccc2)[C@H](C)CN([C@H](C)CO)C(=O)c2cc(NS(=O)(=O)c3cn(C)cn3)ccc2O1` as the compound, how does the reporter increase read?
A: 5.86%

Q: With `COC(=O)COc1cccc2c(=O)n(CC(=O)NCCc3ccc(OC)c(OC)c3)ccc12` as the compound, how does the reporter increase read?
A: 8.15%

Q: With `CNC[C@H]1Oc2cc(-c3cccnc3)ccc2S(=O)(=O)N([C@@H](C)CO)C[C@H]1C` as the compound, how does the reporter increase read?
A: 3.67%

Q: Which reporter increase does the source give for `O=C(NCCCc1ccccc1)c1cc(COc2c(F)cccc2F)on1` here?
A: 17.5%

Q: With `Cc1noc(C)c1NC(=O)N[C@@H]1C=C[C@@H](CC(=O)Nc2ccccc2)O[C@H]1CO` as the compound, how does the reporter increase read?
A: 1.58%

Q: For `Cc1ccc(-c2csc(NC(=O)C3=COCCO3)n2)cc1C`, which reporter increase is on record?
A: 43.9% (active)

Q: For `O=C(CN1CCN(c2ccccc2F)CC1)c1ccc2c(c1)OCO2`, which reporter increase is on record?
A: 14.1%

Q: For `O=C(C[C@@H]1C=C[C@H](NC(=O)C2CCOCC2)[C@H](CO)O1)NCc1ccncc1`, which reporter increase is on record?
A: 5.38%

Q: With `Cc1cccc(C(=O)N[C@H](C(=O)NCc2cccs2)C(C)C)c1` as the compound, how does the reporter increase read?
A: -4.58%

Q: For `COc1cccc(NC(=O)COC(=O)/C=C/c2ccco2)c1`, which reporter increase is on record?
A: -3.7%

Q: For `CCc1cc(C(=O)Nc2nnc(C3CC3)s2)sc1C`, which reporter increase is on record?
A: 53.3% (active)

Q: Which reporter increase does the source give for `Cc1cc(C)nc(NC(=O)Nc2ccccc2C(F)(F)F)n1` here?
A: -6.57%

Q: With `C[C@H]1CCCCO[C@@H](CN(C)Cc2ccc(C(=O)O)cc2)[C@@H](C)CN([C@@H](C)CO)C(=O)c2cc(NS(C)(=O)=O)ccc2O1` as the compound, how does the reporter increase read?
A: -4.29%

Q: Which reporter increase does the source give for `COc1ccc(NC(=O)Nc2ccc3c(c2)[C@H]2C[C@H](CC(=O)NC4CCCC4)O[C@H](CO)[C@H]2O3)cc1` here?
A: 2.4%

Q: With `C[C@@H]1CN([C@H](C)CO)C(=O)c2cc(NC(=O)CCCN(C)C)ccc2O[C@@H](C)CCCCO[C@@H]1CN(C)Cc1ccncc1` as the compound, how does the reporter increase read?
A: 1.15%

Q: Which reporter increase does the source give for `O=C(c1noc2c1CCCC2)N1CCc2ccccc2C1` here?
A: 63.6% (active)

Q: For `O=C(C[C@@H]1C[C@@H]2c3cc(NC(=O)Cc4ccncc4)ccc3O[C@@H]2[C@H](CO)O1)NCc1cccc(F)c1`, which reporter increase is on record?
A: -1.25%

Q: With `O=S(=O)(Nc1ccc2cn[nH]c2c1)c1ccccc1` as the compound, how does the reporter increase read?
A: -0.15%

Q: For `CCOc1cccc(C(=O)Nc2cnn(Cc3ccccc3)c2)c1`, which reporter increase is on record?
A: 13%

Q: Which reporter increase does the source give for `Clc1ccccc1-c1cc(COc2ccc3ccccc3c2)no1` here?
A: 9.3%

Q: For `Cc1nn(-c2ccccc2)c(CC(C)(C)C(=O)O)c1C(=O)O`, which reporter increase is on record?
A: -1.54%

Q: With `O=C(COC(=O)c1cc(=O)[nH]c2ccccc12)NCc1cccc(Cl)c1` as the compound, how does the reporter increase read?
A: -2.45%

Q: Which reporter increase does the source give for `CN1CCc2ccccc2C1Cc1ccccc1NC(=O)c1sc2ccccc2c1Cl` (centres undefined) here?
A: 51%
